Experimental data reported in PubChem BioAssay AID686979 (National Center for Advancing Translational Sciences (NCATS), 2013).
About 50,000 (12%) of roughly 420,000 compounds were called active. About 26% were inconclusive and are not listed. The call rests on the fitted dose curve; in most records, active means well fitted inhibition curve with a large enough effect; inconclusive means small, poorly fitted or top-dose-only effect; inactive means flat fitted curve, though single readings scatter. Only a selection was taken, and actives are over-represented in it overall.

Assay: qHTS for Inhibitors of human tyrosyl-DNA phosphodiesterase 1 (TDP1): qHTS in cells in presence of CPT; further: nearly all actives have a fitted effect of over 55% in size
Settings: chicken DT40 Tdp1-/-;hTDP1 cells + 20 nM CPT, ATP luminescence, 48 h; series mostly up to 46.2 µM; activity change, negative = growth inhibition: at the top concentration
Outline: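 Chicken DT40 Tdp1-/- cells complemented with human TDP1, 400 cells/well, exposed to compounds plus 20 nM camptothecin for at least 48 h at 37 C; viability read as ATP content by CellTiter-Glo luminescence.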
On the % scale 0 is the no-effect control and ±100 the full control effect; potency means the concentration at half of the fitted maximal effect.

| SMILES | activity change, negative = growth inhibition | Potency |
| --- | --- | --- |
| COc1ccc(C(=O)Nc2ccc(S(=O)(=O)Nc3onc(C)c3C)cc2)cc1OC | -6.94% (inactive) | – |
| CC(C)(C)c1cc(C(=O)N/N=C/c2ccc([N+](=O)[O-])s2)n[nH]1 | – | 9.2 µM (active) |
| Cn1c(SCC(=O)Nc2ccc(N3CCOCC3)cc2)nnc1C(F)(F)F | -0.589% (inactive) | – |
| Cc1ccc(S(=O)(=O)N2CCCCC2)cc1NC(=O)CCNC(=O)c1ccccc1Cl | -14.2% (inactive) | – |
| CCc1nc(SCC(=O)NNC(=O)c2ccc(C)cc2)c2ccccc2n1 | -13.1% (inactive) | – |
| CCC(=O)N1CCc2cc(CNC(=O)Nc3ccccc3Cl)ccc21 | -29.4% (inactive) | – |
| Cc1ccc(NC(=O)Nc2cccc(C(F)(F)F)c2)nc1 | 8.78% (inactive) | – |
| COc1cccc(CNC(=O)c2nnn(CC(=O)Nc3cc(C)ccc3C)c2N)c1 | -3.62% (inactive) | – |
| COc1ccc2c(c1)C(NS(=O)(=O)OCC(Cl)(Cl)Cl)CCC2 (stereo not given) | -25.2% (inactive) | – |
| CC1(C(=O)NNC(=S)NCC2CCCO2)CC1(Cl)Cl (stereo not given) | – | 18.4 µM (active) |
| Cc1csc(=Nc2ccccc2)n1CCO | -1.39% (inactive) | – |
| CC(=O)Nc1ccc(NC(=O)CCN2C(=O)C3CC=CCC3C2=O)cc1 (stereo not given) | -8.73% (inactive) | – |
| O=C(Cn1nnc2ccccc2c1=O)Nc1cc(C(F)(F)F)ccc1N1CCOCC1 | -19.8% (inactive) | – |
| CC(C)(C)c1ccc(/C=C/C(=O)Nc2ncccn2)cc1 | -28.6% (inactive) | – |
| Cc1nc2cnc(Nc3ccccc3)nc2n(C[C@H]2CCCO2)c1=O | 5.94% (inactive) | – |
| COC(=O)Cn1nc(-c2ccccc2)c2cc(Cl)ccc21 | -2.26% (inactive) | – |
| CN(CC(=O)Nc1ccc(F)c(F)c1F)C(=O)C1CC(=O)N(C2CCCC2)C1 (stereo not given) | -10% (inactive) | – |
| CC(=O)Nc1ccc(Nc2c3ccccc3nc3ccccc23)cc1 | – | 0.326 µM (active) |
| CC(C)(C)c1ccc(C(=O)C[n+]2cccc3cc(Cl)ccc32)cc1 | – | 5.01 µM (active) |
| CCCc1ccc(C(O)c2ncc(-c3cccc(OC)c3)[nH]2)cc1 (stereo not given) | – | 16.4 µM (active) |
| COc1ccc2sc(-c3ccc(N(C)C)cc3)c(-c3ccc4cc[nH]c4c3)c2c1 | -26.4% (inactive) | – |
| Cc1cccc(C)c1NC(=O)CNC(=O)C1CCCC1 | -0.199% (inactive) | – |
| COC(=O)[C@H](CC(C)C)NC(=O)N1CCCCC1C (stereo not given in full) | -20.3% (inactive) | – |
| COc1ccccc1C(=O)Nn1c(-c2cccs2)nc2ccccc2c1=O | – | 18.4 µM (active) |
| COc1ccc(CCN2C(=O)C3CC=C(C)CC3C2=O)cc1OC (stereo not given) | -29.7% (inactive) | – |

| SMILES | activity change, negative = growth inhibition | Potency |
| --- | --- | --- |
| COc1ccc2occ(C(=O)c3ccc(N=C(C)N(C)C)cc3)c2c1 | – | 16.4 µM (active) |
| NNC(=O)c1oc2nc(-c3ccccc3)cc(-c3ccco3)c2c1N | -7.63% (inactive) | – |
| CCCNC(=O)COc1coc(CN2CCN(Cc3ccccc3)CC2)cc1=O | -4.86% (inactive) | – |
| CC(=O)NC(CC(=O)Nc1nc(-c2ccccc2)c(C(C)=O)s1)c1ccccc1 (stereo not given) | -14.9% (inactive) | – |
| O=C(NCc1ccccn1)[C@@H]1CCCN1C(=O)[C@@H]1CCCN1C(=O)c1ccccc1 | -1.15% (inactive) | – |
| CCOc1ccccc1/C=N/NC(=O)CNC(=O)COc1ccccc1 | 17.2% (inactive) | – |
| CN(c1ccc(O)cc1)c1nc(-c2cccnc2)cs1 | -24.2% (inactive) | – |
| Cc1nc(-c2ccc([N+](=O)[O-])cc2)c(-c2ccccc2)o1 | -23% (inactive) | – |
| CCC(CC)C(=O)Nc1c2c(nn1-c1ccc(C)cc1)CS(=O)(=O)C2 | -16.7% (inactive) | – |
| COc1ccc(C2Nc3ccccc3C(=O)N2c2ccc(F)cc2)cc1Cn1nnc2ccccc21 (stereo not given) | -12.8% (inactive) | – |
| Cc1nn(-c2ccccc2)c2c1C(=O)NC(=O)C(C)(C)C2 | -25.9% (inactive) | – |
| O=C(CN1CCN(Cc2ccc(Cl)cc2)C1=O)NCc1ccc(F)cc1 | -26.3% (inactive) | – |
| O=C(CCN1C(=O)c2ccccc2C1=O)Nc1cccc(F)c1 | -3.34% (inactive) | – |
| O=c1cc(CCl)nc2scc(-c3ccccc3)n12 | – | 14.6 µM (active) |
| COc1ccc(CNC(=O)c2cc(=O)c3c(C)cc(C)cc3o2)cc1 | -3.72% (inactive) | – |
| O=C(NCc1cccnc1)Nc1ccccc1F | -2.51% (inactive) | – |
| CCOC(=O)CSc1nc2c(c(=O)n(C)c(=O)n2C)n1Cc1ccccc1F | -17% (inactive) | – |
| Cc1ccc(S(=O)(=O)NCCSc2ccccc2)cc1[N+](=O)[O-] | -12.8% (inactive) | – |
| Cc1ccc(S(=O)(=O)N[C@H](CO)C(C)C)cc1 | -0.0886% (inactive) | – |
| CSCCC(C(=O)NC1=NCCS1)N1C(=O)c2ccccc2C1=O (stereo not given) | 0.803% (inactive) | – |
| Nc1cc(N2CCCCCC2)c2nonc2c1[N+](=O)[O-] | 3.78% (inactive) | – |
| CS(=O)(=O)c1ccc(Cl)c(NC(=O)COC(=O)c2ncc(Cl)c(Cl)c2Cl)c1 | 0.632% (inactive) | – |
| O=S(=O)(c1cc(Cl)ccc1Cl)N1CCN(Cc2ccco2)CC1 | -18.5% (inactive) | – |
| COC(=O)c1ccc(N2CCOCC2)c(NC(=O)c2ccc3c(c2)OCCO3)c1 | -1.66% (inactive) | – |
| Cc1c(Cl)cccc1NC(=O)C1CCCN(c2ncnc3onc(C)c23)C1 (stereo not given) | – | 8.2 µM (active) |

| SMILES | activity change, negative = growth inhibition | Potency |
| --- | --- | --- |
| Cc1cccc(N(CC(=O)N2CCCC2)S(C)(=O)=O)c1C | -0.939% (inactive) | – |
| Cc1nn(CC(=O)N/N=C/c2ccc(F)cc2)c(C)c1[N+](=O)[O-] | 8.62% (inactive) | – |
| COc1ccc(CNC(=O)c2ccc3c(c2)nc2n3CCOC2)c(OC)c1 | 1.11% (inactive) | – |
| CN(C)S(=O)(=O)c1ccc(NC(=O)N2CCOCC2)cc1 | -5.71% (inactive) | – |
| CCCCNC(=O)C[C@@H]1C[C@@]2(C(=O)OCC)CCC=C2N(Cc2cccc3ccccc23)C1=O | – | 16.4 µM (active) |
| CC(=O)NC1=NN(C(C)=O)C(C)(c2ccc(Cl)s2)S1 (stereo not given) | – | 6.51 µM (active) |
| COc1cc(OC)c(NC(=O)c2cc(S(=O)(=O)N3CCCC3)cn2C)cc1Cl | 1.61% (inactive) | – |
| CCCCNC(=O)C[C@@H]1C[C@@]2(C(=O)OCC)CCC=C2N(Cc2ccco2)C1=O | -11.1% (inactive) | – |
| O=C(COC(=O)c1ccc(F)c(S(=O)(=O)N2CCOCC2)c1)NCc1ccc2c(c1)OCO2 | -23% (inactive) | – |
| Cc1c(Cl)cccc1NC(=O)CCS(=O)(=O)c1ccc2c(c1)oc(=O)n2C | -7.1% (inactive) | – |
| COc1cccc2c1CCC(NC(C)=O)C2=O (stereo not given) | -24% (inactive) | – |
| OC(CBr)CN1CCCCC1 (stereo not given) | -5.66% (inactive) | – |
| Cc1ccc(NC(=O)N2CCSc3ccccc32)cc1 | -18.4% (inactive) | – |
| CCC1CN(CCNC(=O)c2cccc(C)n2)Cc2cc(OC)ccc2O1 (stereo not given) | 5.22% [at 9.04 µM] (inactive) | – |
| O=C(CSc1cccc[n+]1[O-])c1ccc(-c2ccccc2)cc1 | – | 0.92 µM (active) |
| CC1(C)CCCC2=C1CC1C(=O)N(c3ccccc3)C(=O)C1C2 (stereo not given) | -11.4% (inactive) | – |
| O=C(NCCCNC(=O)NC1CCCCC1)NC1CCCCC1 | -19.5% (inactive) | – |
| O=C(CCc1ccc(O)cc1)NN=Cc1cc(Br)ccc1O | – | 8.2 µM (active) |
| COc1ccccc1CNC(=O)CCCN1C(=O)NC2(CCCC2)C1=O | -16.4% (inactive) | – |
| CCN1C(=NCCc2cccnc2)N[C@@H](c2ccccc2)[C@H](C(=O)OC)[C@H]1C | -27.5% (inactive) | – |
| CC(C)(C)Nc1c(-c2cccs2)nc2ccccn12 | 0.159% (inactive) | – |
| Cc1cc(NC(=O)/C=C/C(=O)N(c2ccccc2C)C(C(=O)NC2CCCC2)c2ccc(F)cc2)no1 (stereo not given) | – | 20.6 µM (active) |
| CN(Cc1c(F)cccc1Cl)S(=O)(=O)c1cccs1 | -3.52% (inactive) | – |
| CCNC(=O)Nc1ccc(S(=O)(=O)Nc2cnc(C)nc2C)cc1 | -2.56% (inactive) | – |
| Cn1c(=N)n(CC(O)c2ccccc2)c2ccccc21 (stereo not given) | -9.01% (inactive) | – |

| SMILES | activity change, negative = growth inhibition | Potency |
| --- | --- | --- |
| CN(CC(=O)NCc1ccncc1)S(=O)(=O)c1ccc(Br)cc1 | -6.71% (inactive) | – |
| COc1ccc(C(=O)NCc2nnc(SCC(=O)Nc3cccc(OC)c3)o2)cc1 | 16.7% (inactive) | – |
| CCOc1ccc(Nc2nc(Cl)nc(N3CCN(c4ccc(OC)cc4)CC3)n2)cc1 | – | 18.4 µM (active) |
| CC1(C)Cc2c(sc(NC(=O)C(=O)N3CCOCC3)c2C#N)CO1 | – | 20.6 µM (active) |
| C=CCn1c(SCC(=O)c2c(N)n(C)c(=O)n(C)c2=O)nc2sc(CC)cc2c1=O | -8.2% (inactive) | – |
| O=C(O)C1=C/C(=C/C=[N+]2c3cc(O)c(O[C@H]4OC(CO)[C@@H](O)[C@@H](O)[C@@H]4O)cc3C[C@@H]2C(=O)[O-])C[C@H](C(=O)O)N1 (stereo not given in full) | 1.31% (inactive) | – |
| CCc1ccnc(NS(=O)(=O)c2ccc3c(c2)OCCO3)c1 | 0.676% (inactive) | – |
| Cc1cccc2cc(CN(Cc3cccs3)C(c3nnnn3C3CCCC3)C(C)C)c(=O)[nH]c12 (stereo not given) | -77.9% (inactive) | – |
| CC(=O)OCC(C)n1c(=O)c2ccccc2n1C(C)=O (stereo not given) | -1.82% (inactive) | – |
| COc1ccccc1-c1cnn2c(N3CCOCC3)cc(C)nc12 | 10.4% (inactive) | – |
| Cc1cccc(N2CCN(C(c3ccccc3)c3nnnn3CC3CCCO3)CC2)c1C (stereo not given) | – | 20.6 µM (active) |
| CC(=O)Nc1ccc(NC(=O)CN2C(=O)COc3ccc(S(=O)(=O)N4CCCCC4)cc32)cc1 | 1.6% (inactive) | – |
| COc1cccc(Cn2c(SCc3ccc(C(=O)N4CCC(C)CC4)cc3)nc3ccncc32)c1 | – | 11.6 µM (active) |
| CCOC(=O)Nc1ccc2c(c1)N(C(=O)CCCl)c1ccccc1[S@]2=O | – | 4.61 µM (active) |
| COc1ccccc1-c1cc(C(F)(F)F)nc(S(=O)(=O)CCCC(=O)Nc2ccc(F)cc2F)n1 | – | 5.17 µM (active) |
| CCOC(=O)c1nn(-c2ccccc2F)c2nc(Nc3ccccc3)cc(=O)n12 | -11% (inactive) | – |
| Cc1ccc(NC(=O)C(C)c2cccc(C(=O)c3ccccc3)c2)cc1 (stereo not given) | – | 14.6 µM (active) |
| COc1ccc(N(CC(=O)N2CCOCC2)S(=O)(=O)c2ccccc2)cc1Cl | 1.17% (inactive) | – |
| Cc1cccc(N2CC(C(=O)Nc3ccccc3N3CCCC3)CC2=O)c1C (stereo not given) | 9.32% (inactive) | – |
| COc1ccccc1CN1CCN(Cc2cc(OC)c(OC)cc2OC)CC1 | -3.91% (inactive) | – |
| CC1=C(C(=O)N2CCOCC2)CC(CC(=O)NCc2cccc3ccccc23)C(=O)N1CCC1=CCCCC1 (stereo not given) | -11.8% (inactive) | – |
| O=C(NNC1=C(C(=O)C(F)(F)F)CCC1)c1ccncc1 | – | 1.64 µM (active) |
| OC(COc1ccccc1)CN1CCN(c2cccc(Cl)c2)CC1 (stereo not given) | -8.22% (inactive) | – |
| COC(=O)c1sc2[nH]c(=S)n(N)c(=O)c2c1C | -11.5% (inactive) | – |
| O=C(NC1CCN(Cc2ccccc2)CC1)c1cc(Br)c(Br)[nH]1 | – | 18.4 µM (active) |
